# Activity calls are given as the source filed them. Unless noted, no stated cut-off is given here; in the data, active means response above about 15%; inactive means the rest.
# Experiments:
# [1] = inhibitors of CD8+ T cell-vesicle binding, pilot screen, LFA-1/ICAM-1 modulator project, MLPCN validation set, flow cytometry (AID 2523;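 active means response below a set limit, under 55% cells CD8-positive and vesicle-bound, and CD8 cells' 90th-percentile brightness under 279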;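 on vesicle binding response: mean PE anti-B7-1 fluorescence of CD8+ cells relative to row control; 100% = QL9-loaded vesicles with DMSO vehicle in the same plate row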); conditions: 2C mouse CD8+ T cells, at 7 µM, stronger effect = lower value; double positive events: measured here: CD8+/vesicle+ event percentage
# [2] = biological target: Integrin beta-1 (Homo sapiens) + Integrin alpha-4 (Homo sapiens) (UniProt P13612+P05556); assay: inhibition of HUTS-21 binding to VLA-4, pilot screen, VLA-4 allosteric modulator project, U937 cells, HUTS-21 mAb, flow cytometry, validation set (AID 2674;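 active means inhibition above 50%, about 3 SD of the validation set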;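 further: antibody binding induced by the VLA-4 ligand LDV present at three times its Kd; 0% = LDV ligand with antibody and no compound and 100% = antibody without LDV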); conditions: HUTS-21 LIBS mAb binding, at 6.7 µM, stronger effect = higher value, binding induced by LDV ligand
# Chain of Integrin beta-1 (Homo sapiens) + Integrin alpha-4 (Homo sapiens) (P05556 whole entry, looked up): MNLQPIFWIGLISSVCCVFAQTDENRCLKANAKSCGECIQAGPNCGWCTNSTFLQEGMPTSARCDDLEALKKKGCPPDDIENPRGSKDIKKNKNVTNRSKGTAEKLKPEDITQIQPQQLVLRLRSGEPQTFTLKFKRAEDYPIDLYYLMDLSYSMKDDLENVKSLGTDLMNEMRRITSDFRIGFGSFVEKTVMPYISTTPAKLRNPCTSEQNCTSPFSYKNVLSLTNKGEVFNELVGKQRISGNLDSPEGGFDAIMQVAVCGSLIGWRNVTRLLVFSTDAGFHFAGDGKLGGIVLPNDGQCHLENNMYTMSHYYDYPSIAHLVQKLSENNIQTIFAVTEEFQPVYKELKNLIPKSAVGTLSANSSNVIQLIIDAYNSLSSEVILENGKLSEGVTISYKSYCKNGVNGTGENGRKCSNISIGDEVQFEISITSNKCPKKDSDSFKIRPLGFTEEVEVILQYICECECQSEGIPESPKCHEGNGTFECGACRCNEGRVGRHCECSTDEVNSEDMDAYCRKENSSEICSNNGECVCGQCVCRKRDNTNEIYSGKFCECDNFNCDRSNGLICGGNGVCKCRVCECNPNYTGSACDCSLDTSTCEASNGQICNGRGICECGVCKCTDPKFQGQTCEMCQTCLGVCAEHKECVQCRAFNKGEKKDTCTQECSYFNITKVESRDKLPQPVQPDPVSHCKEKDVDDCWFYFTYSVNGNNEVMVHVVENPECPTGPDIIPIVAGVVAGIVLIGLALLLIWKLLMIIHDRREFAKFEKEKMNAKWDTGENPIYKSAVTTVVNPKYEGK
# Chain of Integrin beta-1 (Homo sapiens) + Integrin alpha-4 (Homo sapiens) (P13612 whole entry, looked up): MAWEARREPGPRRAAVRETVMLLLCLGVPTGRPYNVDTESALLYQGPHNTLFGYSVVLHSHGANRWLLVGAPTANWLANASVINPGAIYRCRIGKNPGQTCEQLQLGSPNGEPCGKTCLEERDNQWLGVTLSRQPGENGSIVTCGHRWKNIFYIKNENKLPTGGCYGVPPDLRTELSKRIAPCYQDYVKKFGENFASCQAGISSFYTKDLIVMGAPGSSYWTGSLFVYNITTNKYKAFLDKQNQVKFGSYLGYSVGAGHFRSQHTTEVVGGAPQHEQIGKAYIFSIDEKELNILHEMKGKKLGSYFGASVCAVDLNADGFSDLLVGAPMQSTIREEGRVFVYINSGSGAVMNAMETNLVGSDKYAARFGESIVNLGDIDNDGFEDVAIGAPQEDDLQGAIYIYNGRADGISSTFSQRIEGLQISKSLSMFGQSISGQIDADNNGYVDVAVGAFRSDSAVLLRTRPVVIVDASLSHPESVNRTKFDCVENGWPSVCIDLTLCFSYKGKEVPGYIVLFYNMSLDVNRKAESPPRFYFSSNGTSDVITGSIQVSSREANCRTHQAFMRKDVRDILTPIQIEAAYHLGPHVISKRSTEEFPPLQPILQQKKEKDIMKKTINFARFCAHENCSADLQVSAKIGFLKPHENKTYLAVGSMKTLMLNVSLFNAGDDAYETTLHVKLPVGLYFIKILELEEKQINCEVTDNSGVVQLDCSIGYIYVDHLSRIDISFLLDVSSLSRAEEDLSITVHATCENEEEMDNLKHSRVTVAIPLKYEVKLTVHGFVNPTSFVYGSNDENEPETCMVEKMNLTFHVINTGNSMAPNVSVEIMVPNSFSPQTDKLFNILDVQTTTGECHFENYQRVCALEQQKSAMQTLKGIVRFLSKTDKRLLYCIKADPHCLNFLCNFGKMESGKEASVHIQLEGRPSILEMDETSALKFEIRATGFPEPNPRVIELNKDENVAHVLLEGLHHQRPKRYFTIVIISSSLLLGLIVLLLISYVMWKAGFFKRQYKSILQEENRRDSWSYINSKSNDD
# [3] = superoxide lowering in aged yeast cells, pilot screen, validation compound set (AID 2706;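 active means superoxide response below 65% of plate, a cut near 3 SD across the whole screen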;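 further: yeast exposed to compound for one week at 30 degrees C before staining; 100% = mean of all compound wells on the same plate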); conditions: S. cerevisiae aging, superoxide DHE fluorescence; at 10 µM, stronger effect = lower value
# [4] = biological target: Beta-adrenergic receptor kinase 1 (Homo sapiens) (UniProt P25098); assay: GRK2 binders displacing RNA aptamer, biochemical, validation, human GRK2, bead flow cytometry (AID 488806;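 active means aptamer binding inhibition above 30%, about 3 SD of noise from non-fluorescent compounds; inactive means inhibition at or below 30%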); conditions: bead-bound GRK2, FAM-aptamer displacement, at 10 µM, stronger effect = higher value
# Chain of Beta-adrenergic receptor kinase 1 (Homo sapiens) (P25098 whole entry, looked up): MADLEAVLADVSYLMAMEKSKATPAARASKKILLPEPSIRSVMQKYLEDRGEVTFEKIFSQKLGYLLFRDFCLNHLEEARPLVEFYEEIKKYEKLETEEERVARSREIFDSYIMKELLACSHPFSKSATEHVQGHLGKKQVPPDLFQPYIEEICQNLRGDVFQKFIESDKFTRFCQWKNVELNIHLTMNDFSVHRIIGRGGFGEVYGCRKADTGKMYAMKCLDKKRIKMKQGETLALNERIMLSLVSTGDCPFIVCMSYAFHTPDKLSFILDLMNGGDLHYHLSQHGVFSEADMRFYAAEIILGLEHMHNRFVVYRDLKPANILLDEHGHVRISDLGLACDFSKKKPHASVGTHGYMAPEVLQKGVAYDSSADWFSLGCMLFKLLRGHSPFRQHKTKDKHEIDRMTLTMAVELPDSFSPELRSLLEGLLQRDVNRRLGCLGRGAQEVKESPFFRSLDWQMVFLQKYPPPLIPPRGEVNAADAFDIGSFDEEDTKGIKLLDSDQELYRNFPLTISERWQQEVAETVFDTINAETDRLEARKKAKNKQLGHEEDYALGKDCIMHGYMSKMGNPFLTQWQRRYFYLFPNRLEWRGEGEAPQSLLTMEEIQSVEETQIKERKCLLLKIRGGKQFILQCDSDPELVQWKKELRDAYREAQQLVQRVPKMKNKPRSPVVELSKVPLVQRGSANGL
# [5] = biological target: AP-2 complex subunit beta (Homo sapiens) (UniProt P63010); assay: inhibitors of arrestin peptide binding to AP2, pilot screen, biochemical, validation set, GST-AP2 beads, flow cytometry (AID 504541;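 active means inhibition above 54%, about 3 SD of non-fluorescent compounds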;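 further: AP2 carries R879A mutation and is captured from E. coli lysate; bead-bound FITC arrestin peptide fluorescence measuring arrestin peptide binding to AP2; 0% = DMSO wells and 100% = excess unlabeled arrestin peptide control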); conditions: FITC arrestin peptide, at 10 µM, stronger effect = higher value, AP2 beta2 appendage fragment, R879A mutant
# Chain of AP-2 complex subunit beta (Homo sapiens) (P63010 whole entry, looked up, the tested form may be a part, one chain of several): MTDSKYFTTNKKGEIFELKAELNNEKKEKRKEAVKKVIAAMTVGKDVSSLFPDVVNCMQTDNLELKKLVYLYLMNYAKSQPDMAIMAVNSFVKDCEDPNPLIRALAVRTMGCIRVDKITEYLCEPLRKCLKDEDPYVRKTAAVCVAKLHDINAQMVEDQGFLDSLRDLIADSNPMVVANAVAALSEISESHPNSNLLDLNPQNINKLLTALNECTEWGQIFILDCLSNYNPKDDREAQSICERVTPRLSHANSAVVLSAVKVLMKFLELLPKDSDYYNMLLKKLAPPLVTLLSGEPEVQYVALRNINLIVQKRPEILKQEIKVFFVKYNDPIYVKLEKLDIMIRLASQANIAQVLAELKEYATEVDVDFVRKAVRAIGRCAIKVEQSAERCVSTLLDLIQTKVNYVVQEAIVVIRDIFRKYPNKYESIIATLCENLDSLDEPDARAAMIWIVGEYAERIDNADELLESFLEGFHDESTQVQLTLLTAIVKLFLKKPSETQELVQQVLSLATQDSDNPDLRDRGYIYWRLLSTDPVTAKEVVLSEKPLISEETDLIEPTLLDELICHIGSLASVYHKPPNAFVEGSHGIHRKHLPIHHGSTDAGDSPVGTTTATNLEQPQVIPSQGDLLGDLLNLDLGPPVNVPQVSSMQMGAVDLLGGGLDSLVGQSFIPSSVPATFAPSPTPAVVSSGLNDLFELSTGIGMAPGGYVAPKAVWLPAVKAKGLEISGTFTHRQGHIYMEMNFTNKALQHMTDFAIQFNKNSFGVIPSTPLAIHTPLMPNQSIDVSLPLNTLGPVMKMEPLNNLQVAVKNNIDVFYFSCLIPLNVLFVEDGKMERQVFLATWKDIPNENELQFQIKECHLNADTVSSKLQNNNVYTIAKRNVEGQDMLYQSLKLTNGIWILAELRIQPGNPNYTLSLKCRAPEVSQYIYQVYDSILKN
# [6] = yeast V-ATPase proton transport modulators, S. cerevisiae, pHLuorin, HTS validation (AID 504600);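 further: plate controls were DMSO for no effect and reference compound for full effect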; conditions: S. cerevisiae pHLuorin cytosolic pH, at 10 µM, stronger effect = higher value
# [7] = test system: anti-desmoglein-3 scFv antibody binding to human DSG3; assay: inhibitors of anti-DSG3 scFv binding to DSG3, pilot screen, biochemical, validation compound set, bead-based, flow cytometry (AID 588368;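 active means binding below the plate cutoff, the plate median minus 3 SD, with a reading above zero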;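 further: signal is the median channel fluorescence of bead-bound GFP antibody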); conditions: Protein G beads, DSG3-Fc, scFv-GFP binding, at 10 µM, stronger effect = lower value
# [8] = inhibitors of fungal efflux pumps CDR1, CDR2, MDR1, pilot screen, validation compound set, multiplex, phenotypic (AID 588506;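 active means efflux inhibition above 0.42, the validation set average plus 4 SD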;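 further: Nile Red retained in cells so higher fluorescence means more efflux inhibition; 0 = negative control wells and 1 = enniatin B 25 µM full block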); conditions: S. cerevisiae pump-expressing triplex, Nile Red efflux flow cytometry; at 10 µM; stronger effect = higher value; the pumps come from Candida albicans
# [9] = biological target: ATP-binding cassette sub-family B member 6 (Homo sapiens) (UniProt Q9NP58); assay: ABCB6 transporter inhibitors, pilot screen, K562-ABCB6 cells, flow cytometry, validation set (AID 588550;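 active means inhibition above the screen-wide mean plus 3 SD, about 51%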;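 further: 0% = DMSO wells and 100% = benzethonium chloride 70 µM positive control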); conditions: K562-ABCB6 porphyrin accumulation, 1 h, at 10 µM, stronger effect = higher value
# Chain of ATP-binding cassette sub-family B member 6 (Homo sapiens) (Q9NP58 whole entry, looked up): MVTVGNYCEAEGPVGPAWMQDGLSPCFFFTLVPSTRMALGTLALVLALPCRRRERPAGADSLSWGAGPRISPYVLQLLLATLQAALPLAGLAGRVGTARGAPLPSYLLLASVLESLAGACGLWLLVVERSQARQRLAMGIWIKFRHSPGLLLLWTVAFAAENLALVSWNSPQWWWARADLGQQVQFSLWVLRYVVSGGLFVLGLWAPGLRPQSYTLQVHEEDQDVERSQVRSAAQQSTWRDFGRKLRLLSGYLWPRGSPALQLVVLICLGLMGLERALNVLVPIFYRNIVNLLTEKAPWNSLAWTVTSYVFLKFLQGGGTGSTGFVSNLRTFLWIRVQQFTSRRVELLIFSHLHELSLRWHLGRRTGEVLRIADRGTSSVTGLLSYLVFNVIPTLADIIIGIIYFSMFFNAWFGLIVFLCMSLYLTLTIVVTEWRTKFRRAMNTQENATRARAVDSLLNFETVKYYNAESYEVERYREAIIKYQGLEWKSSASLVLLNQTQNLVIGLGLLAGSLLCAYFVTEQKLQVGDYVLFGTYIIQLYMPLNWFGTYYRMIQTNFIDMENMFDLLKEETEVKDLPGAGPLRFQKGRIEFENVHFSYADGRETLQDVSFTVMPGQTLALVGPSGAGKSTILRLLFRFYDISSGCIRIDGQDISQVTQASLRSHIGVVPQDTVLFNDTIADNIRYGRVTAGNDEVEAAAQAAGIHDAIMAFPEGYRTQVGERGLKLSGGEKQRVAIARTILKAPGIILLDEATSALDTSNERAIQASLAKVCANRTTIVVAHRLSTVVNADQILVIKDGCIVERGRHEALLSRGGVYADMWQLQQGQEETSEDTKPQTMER
# [10] = promoters of myeloid differentiation in arrested cells, primary screen, cell-based, GFP/MAC1 double positive, flow cytometry, validation set (AID 588685;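 active means differentiation response of at least 50%, scaled between solvent and reference control, from cells with both markers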;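 further: compound exposure lasts four days before antibody staining and flow analysis; 0% = DMSO wells and 100% = 5 µM fulvestrant positive control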); conditions: ER-HoxA9 marrow cells, stronger effect = higher value, normalized: vehicle 0, fulvestrant 100
Compound,double positive events [1] [%],vesicle binding response [1],inhibition [2],superoxide response (% of plate) [3],aptamer binding inhibition [4],inhibition [5],response [6],binding (% of control) [7],efflux inhibition (fraction of control) [8],inhibition [9],differentiation response [10]
CC12CCC(C(=O)Nc3ccccc3Br)(C/C1=N\O)C2(C)C (centres undefined),58.3,154% (inactive),-6.77% (inactive),92.2% (inactive),3% (inactive),-0.26% (inactive),2.28% (inactive),96% (inactive),-0.12 (inactive),9% (inactive),-9.89% (inactive)
O=C(CCNNC(=O)c1ccncc1)NCc1ccccc1,66.8,184% (inactive),18.4% (inactive),101% (inactive),-1% (inactive),26.4% (inactive),1.75% (inactive),99% (inactive),0.48 (active),5% (inactive),-24.4% (inactive)
CCCCNC(=O)NS(=O)(=O)c1ccc(C)cc1,56.1,172% (inactive),12.8% (inactive),108% (inactive),4% (inactive),-9.7% (inactive),8.22% (inactive),99% (inactive),-0.05 (inactive),9% (inactive),-19.6% (inactive)
Cn1c(=O)[nH]c(=O)c2c1nc(Br)n2CCCO,64.5,261% (inactive),6.29% (inactive),90.2% (inactive),0% (inactive),7.12% (inactive),0.07% (inactive),109% (inactive),-0.01 (inactive),8% (inactive),-24.4% (inactive)
CNS(=O)(=O)c1ccc(C)cc1,56.5,148% (inactive),6.29% (inactive),99.3% (inactive),2% (inactive),-8.71% (inactive),17.1% (active),93.9% (inactive),0.1 (inactive),8% (inactive),-0.2% (inactive)
Oc1[nH]c2ccccc2c1N=Nc1ccccc1,49.4,168% (inactive),9.09% (inactive),104% (inactive),3% (inactive),-8.96% (inactive),-2.64% (inactive),103% (inactive),-0.35 (inactive),10% (inactive),-8.27% (inactive)
CNC[C@H](O)c1cccc(O)c1,61.2,124% (inactive),-10.5% (inactive),96.3% (inactive),0% (inactive),-4.38% (inactive),3.91% (inactive),102% (inactive),0.875 (active),-8% (inactive),7.13% (inactive)
O=C(CNC(=O)OCc1ccccc1)NC1CCCCCC1,55.1,201% (inactive),10% (inactive),90.8% (inactive),4% (inactive),1.41% (inactive),11.3% (inactive),99.1% (inactive),-0.05 (inactive),12% (inactive),6.26% (inactive)
CN(C)CCN(Cc1cccs1)c1ccccn1,52.7,165% (inactive),13.8% (inactive),113% (inactive),2% (inactive),-17.1% (inactive),8.75% (inactive),101% (inactive),0.18 (inactive),8% (inactive),-21.2% (inactive)
C[C@@H]1C[C@H]2[C@@H]3C[C@H](F)C4=CC(=O)C=C[C@]4(C)[C@@]3(F)[C@@H](O)C[C@]2(C)[C@@]1(O)C(=O)CO,55,206% (inactive),2.56% (inactive),92.5% (inactive),2% (inactive),-9.58% (inactive),10.1% (inactive),103% (inactive),-0.09 (inactive),9% (inactive),-1.82% (inactive)
COC(=O)c1[nH]c2ccc(F)cc2c1NC(=O)C1=COCCO1,55.5,252% (inactive),-3.04% (inactive),89.2% (inactive),1% (inactive),1.47% (inactive),-2.26% (inactive),92.8% (inactive),-0.01 (inactive),7% (inactive),45% (inactive)
O=C(O)c1cc(-c2ccccc2)nc2ccccc12,62,151% (inactive),23.1% (inactive),98.3% (inactive),4% (inactive),27.6% (inactive),-5.56% (inactive),96.2% (inactive),0.1 (inactive),-2% (inactive),6.26% (inactive)
Nc1ncnc2c1ncn2C1OC(CO)C(O)C1O (centres undefined),48.3,175% (inactive),-6.77% (inactive),102% (inactive),3% (inactive),-4.3% (inactive),0.12% (inactive),110% (inactive),-0.01 (inactive),5% (inactive),-18% (inactive)
CC(=Nc1ccccc1)C1=C(O)CCCC1=O,61.6,312% (inactive),13.8% (inactive),104% (inactive),1% (inactive),-9.14% (inactive),8.27% (inactive),97.7% (inactive),-0.24 (inactive),0% (inactive),-21.2% (inactive)

# — PubChem BioAssay
